To fix the notation:
B1: ENSMUSG00000061578.1467|Ksr2 (ssRNA)
RNA: GGGAGUUCUACAGUCCGACGAUCGCUUCGAUAUCCGCAUGCUAUGAAUGGAUGAAUGGAUGGGUGAAUGGAUGGAUAGGUAUGUGAAUAAAUGGAUGGAUGGAUGGAUUGAUUUGUGAAUGAAUGGAUGAAUGGAUGGGUAGGUGGGUGGAUGCAUAGGCAAGUAGAUGAAUGAAUAUGUGGGUAGAAGGGUGAGUGGGUGGAUGAAUGGAUGGAUAGGUUGGUAGGUUAAUGUAUUCGUGGAUGGGUGAAUGGAUGGAUGGAUAGAUAGAUGGGAAGGUGGAUGGACAGAUGGAUGGAUGGACUCUUGCGGUCGCACUAGUGUGGAAUUCUCGGGUGUCAAGG
B2: ENSMUSG00000061578.1466|Ksr2 (ssRNA)
RNA: GGGAGUUCUACAGUCCGACGAUCGCUUCGAUAUCCGCAUGCUAUAUGAAUGAAUGGAUGAAUGGAUGGGUGAAUGGAUGGAUAGGUAUGUGAAUAAAUGGAUGGAUGGAUGGAUUGAUUUGUGAAUGAAUGGAUGAAUGGAUGGGUAGGUGGGUGGAUGCAUAGGCAAGUAGAUGAAUGAAUAUGUGGGUAGAAGGGUGAGUGGGUGGAUGAAUGGAUGGAUAGGUUGGUAGGUUAAUGUAUUCGUGGAUGGGUGAAUGGAUGGAUGGAUAGAUAGAUGGGAAGGUGGAUGGACAGAUGGAUGCUCUUGCGGUCGCACUAGUGUGGAAUUCUCGGGUGUCAAGG
B3: ENSMUSG00000061578.1472|Ksr2 (ssRNA)
RNA: GGGAGUUCUACAGUCCGACGAUCGCUUCGAUAUCCGCAUGCUAGAUAGGUAUGUGAAUAAAUGGAUGGAUGGAUGGAUUGAUUUGUGAAUGAAUGGAUGAAUGGAUGGGUAGGUGGGUGGAUGCAUAGGCAAGUAGAUGAAUGAAUAUGUGGGUAGAAGGGUGAGUGGGUGGAUGAAUGGAUGGAUAGGUUGGUAGGUUAAUGUAUUCGUGGAUGGGUGAAUGGAUGGAUGGAUAGAUAGAUGGGAAGGUGGAUGGACAGAUGGAUGGAUGGAUAGAUAGAUGGACAGGUGGUUGGUGGAUAACUCUUGCGGUCGCACUAGUGUGGAAUUCUCGGGUGUCAAGG
B4: ENSMUSG00000061578.1471|Ksr2 (ssRNA)
RNA: GGGAGUUCUACAGUCCGACGAUCGCUUCGAUAUCCGCAUGCUAUGGAUGGAUAGGUAUGUGAAUAAAUGGAUGGAUGGAUGGAUUGAUUUGUGAAUGAAUGGAUGAAUGGAUGGGUAGGUGGGUGGAUGCAUAGGCAAGUAGAUGAAUGAAUAUGUGGGUAGAAGGGUGAGUGGGUGGAUGAAUGGAUGGAUAGGUUGGUAGGUUAAUGUAUUCGUGGAUGGGUGAAUGGAUGGAUGGAUAGAUAGAUGGGAAGGUGGAUGGACAGAUGGAUGGAUGGAUAGAUAGAUGGACAGGUGGUUGGUCUCUUGCGGUCGCACUAGUGUGGAAUUCUCGGGUGUCAAGG
B5: ENSMUSG00000061578.1460|Ksr2 (ssRNA)
RNA: GGGAGUUCUACAGUCCGACGAUCGCUUCGAUAUCCGCAUGCUAGAUGGAUGAAUGGAUGGGUAGGUGGGUAGAUAGGUAUAUGAAUGAAUGGAUGAAUGGAUGGGUGAAUGGAUGGAUAGGUAUGUGAAUAAAUGGAUGGAUGGAUGGAUUGAUUUGUGAAUGAAUGGAUGAAUGGAUGGGUAGGUGGGUGGAUGCAUAGGCAAGUAGAUGAAUGAAUAUGUGGGUAGAAGGGUGAGUGGGUGGAUGAAUGGAUGGAUAGGUUGGUAGGUUAAUGUAUUCGUGGAUGGGUGAAUGGAUGGAUGCUCUUGCGGUCGCACUAGUGUGGAAUUCUCGGGUGUCAAGG
B6: ENSMUSG00000061578.1475|Ksr2 (ssRNA)
RNA: GGGAGUUCUACAGUCCGACGAUCGCUUCGAUAUCCGCAUGCUAUGGAUGGAUGGAUGGAUUGAUUUGUGAAUGAAUGGAUGAAUGGAUGGGUAGGUGGGUGGAUGCAUAGGCAAGUAGAUGAAUGAAUAUGUGGGUAGAAGGGUGAGUGGGUGGAUGAAUGGAUGGAUAGGUUGGUAGGUUAAUGUAUUCGUGGAUGGGUGAAUGGAUGGAUGGAUAGAUAGAUGGGAAGGUGGAUGGACAGAUGGAUGGAUGGAUAGAUAGAUGGACAGGUGGUUGGUGGAUAAAUGAGUGAAUGAUUAUGUCUCUUGCGGUCGCACUAGUGUGGAAUUCUCGGGUGUCAAGG
B7: ENSMUSG00000061578.1470|Ksr2 (ssRNA)
RNA: GGGAGUUCUACAGUCCGACGAUCGCUUCGAUAUCCGCAUGCUAGGUGAAUGGAUGGAUAGGUAUGUGAAUAAAUGGAUGGAUGGAUGGAUUGAUUUGUGAAUGAAUGGAUGAAUGGAUGGGUAGGUGGGUGGAUGCAUAGGCAAGUAGAUGAAUGAAUAUGUGGGUAGAAGGGUGAGUGGGUGGAUGAAUGGAUGGAUAGGUUGGUAGGUUAAUGUAUUCGUGGAUGGGUGAAUGGAUGGAUGGAUAGAUAGAUGGGAAGGUGGAUGGACAGAUGGAUGGAUGGAUAGAUAGAUGGACAGGUGCUCUUGCGGUCGCACUAGUGUGGAAUUCUCGGGUGUCAAGG
B8: ENSMUSG00000061578.1462|Ksr2 (ssRNA)
RNA: GGGAGUUCUACAGUCCGACGAUCGCUUCGAUAUCCGCAUGCUAGAUGGGUAGGUGGGUAGAUAGGUAUAUGAAUGAAUGGAUGAAUGGAUGGGUGAAUGGAUGGAUAGGUAUGUGAAUAAAUGGAUGGAUGGAUGGAUUGAUUUGUGAAUGAAUGGAUGAAUGGAUGGGUAGGUGGGUGGAUGCAUAGGCAAGUAGAUGAAUGAAUAUGUGGGUAGAAGGGUGAGUGGGUGGAUGAAUGGAUGGAUAGGUUGGUAGGUUAAUGUAUUCGUGGAUGGGUGAAUGGAUGGAUGGAUAGAUAGAUGCUCUUGCGGUCGCACUAGUGUGGAAUUCUCGGGUGUCAAGG
B9: ENSMUSG00000061578.1477|Ksr2 (ssRNA)
RNA: GGGAGUUCUACAGUCCGACGAUCGCUUCGAUAUCCGCAUGCUAUGGAUUGAUUUGUGAAUGAAUGGAUGAAUGGAUGGGUAGGUGGGUGGAUGCAUAGGCAAGUAGAUGAAUGAAUAUGUGGGUAGAAGGGUGAGUGGGUGGAUGAAUGGAUGGAUAGGUUGGUAGGUUAAUGUAUUCGUGGAUGGGUGAAUGGAUGGAUGGAUAGAUAGAUGGGAAGGUGGAUGGACAGAUGGAUGGAUGGAUAGAUAGAUGGACAGGUGGUUGGUGGAUAAAUGAGUGAAUGAUUAUGUUGAUAGAUAUGUCUCUUGCGGUCGCACUAGUGUGGAAUUCUCGGGUGUCAAGG
B10: ENSMUSG00000061578.1458|Ksr2 (ssRNA)
RNA: GGGAGUUCUACAGUCCGACGAUCGCUUCGAUAUCCGCAUGCUAGAAUGAAUGGAUGAUGGAUGAAUGGAUGGGUAGGUGGGUAGAUAGGUAUAUGAAUGAAUGGAUGAAUGGAUGGGUGAAUGGAUGGAUAGGUAUGUGAAUAAAUGGAUGGAUGGAUGGAUUGAUUUGUGAAUGAAUGGAUGAAUGGAUGGGUAGGUGGGUGGAUGCAUAGGCAAGUAGAUGAAUGAAUAUGUGGGUAGAAGGGUGAGUGGGUGGAUGAAUGGAUGGAUAGGUUGGUAGGUUAAUGUAUUCGUGGAUGGGUGCUCUUGCGGUCGCACUAGUGUGGAAUUCUCGGGUGUCAAGG
B11: ENSMUSG00000061578.1468|Ksr2 (ssRNA)
RNA: GGGAGUUCUACAGUCCGACGAUCGCUUCGAUAUCCGCAUGCUAGAUGAAUGGAUGGGUGAAUGGAUGGAUAGGUAUGUGAAUAAAUGGAUGGAUGGAUGGAUUGAUUUGUGAAUGAAUGGAUGAAUGGAUGGGUAGGUGGGUGGAUGCAUAGGCAAGUAGAUGAAUGAAUAUGUGGGUAGAAGGGUGAGUGGGUGGAUGAAUGGAUGGAUAGGUUGGUAGGUUAAUGUAUUCGUGGAUGGGUGAAUGGAUGGAUGGAUAGAUAGAUGGGAAGGUGGAUGGACAGAUGGAUGGAUGGAUAGAUACUCUUGCGGUCGCACUAGUGUGGAAUUCUCGGGUGUCAAGG
B12: ENSMUSG00000061578.1473|Ksr2 (ssRNA)
RNA: GGGAGUUCUACAGUCCGACGAUCGCUUCGAUAUCCGCAUGCUAUAUGUGAAUAAAUGGAUGGAUGGAUGGAUUGAUUUGUGAAUGAAUGGAUGAAUGGAUGGGUAGGUGGGUGGAUGCAUAGGCAAGUAGAUGAAUGAAUAUGUGGGUAGAAGGGUGAGUGGGUGGAUGAAUGGAUGGAUAGGUUGGUAGGUUAAUGUAUUCGUGGAUGGGUGAAUGGAUGGAUGGAUAGAUAGAUGGGAAGGUGGAUGGACAGAUGGAUGGAUGGAUAGAUAGAUGGACAGGUGGUUGGUGGAUAAAUGAGUCUCUUGCGGUCGCACUAGUGUGGAAUUCUCGGGUGUCAAGG

Data on 12 molecules can be found in PMC12864922, “TDP-43 directly inhibits mRNA accumulation in neurites through modulation of mRNA stability”.

In all, about 9,900 sequences were measured (“r (bound/input frequency ratio)”: median about 0.7, highest 2% from about 6.5 on). The full list was thinned out, with the highest values kept by preference.

In the assay the target is TDP-43 (Homo sapiens, UniProt Q13148 1-414). As to the kind of experiment: RNA Bind-n-Seq with designed 260-mer pool; 25 mM Tris-HCl, 150 mM KCl, 3 mM MgCl2, BSA (printed 500 mg/mL), 20 units/mL SUPERase IN; pH not stated; 500 nM RNA pool, 1 h, 4 C; TDP-43 5, 50, 500 nM; high values mean tight binding. The note with it: protein: recombinant; tags: SBP (GST cleaved off with PreScission; pGEX-GST-SBP). An outline of the steps: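 An in vitro-transcribed pool of 260-nt 3′ UTR oligos (500 nM) was incubated for 1 h at 4 °C with recombinant SBP-tagged TDP-43 at 5, 50 or 500 nM held on streptavidin beads. The buffer contained 25 mM Tris-HCl, 150 mM KCl, 3 mM MgCl2, BSA and SUPERase IN. Biotin-eluted bound RNA was sequenced, and binding, R, is each oligo's normalized read abundance in the bound sample over that in input.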
Chain of TDP-43 (Q13148 whole entry): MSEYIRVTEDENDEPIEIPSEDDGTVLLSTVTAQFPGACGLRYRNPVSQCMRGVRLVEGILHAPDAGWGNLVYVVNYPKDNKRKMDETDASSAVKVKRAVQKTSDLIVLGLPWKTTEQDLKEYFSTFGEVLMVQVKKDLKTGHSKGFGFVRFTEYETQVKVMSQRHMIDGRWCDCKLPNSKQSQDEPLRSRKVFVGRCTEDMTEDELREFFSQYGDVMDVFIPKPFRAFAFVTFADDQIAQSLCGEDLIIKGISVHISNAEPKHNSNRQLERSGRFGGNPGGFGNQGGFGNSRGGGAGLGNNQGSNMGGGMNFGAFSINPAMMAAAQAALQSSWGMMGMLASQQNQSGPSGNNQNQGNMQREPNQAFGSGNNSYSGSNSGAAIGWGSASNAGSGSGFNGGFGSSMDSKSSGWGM
For B1, the binding signal was 3.46 R (bound/input frequency ratio).

In the case of B2, the binding signal is 5.78 R (bound/input frequency ratio). Then B3, with 5.09 R (bound/input frequency ratio); and B4, with 6.33 R (bound/input frequency ratio); and B5, with 6.72 R (bound/input frequency ratio). Under B6 stands 8.8 R (bound/input frequency ratio); under B7, 5.59 R (bound/input frequency ratio).

On to B8, for which the binding signal was 5.83 R (bound/input frequency ratio). Then B9, with 5.58 R (bound/input frequency ratio).

For B10, the binding signal is 4.62 R (bound/input frequency ratio). Under B11 stands 14.4 R (bound/input frequency ratio); under B12, 9.68 R (bound/input frequency ratio).
